# Experimental data as given in PubChem BioAssay.
# Tests used:
# [1] = inhibitors of PAF-induced NFkB signaling in CF airway cells, dose response, cell-based, uHTS hits, panel, cytotoxicity readout (AID 624344); settings: CF bronchial epithelial cells, PAF-induced NFkB reporter inhibition, with PAF, run 1; at 79 µM (top of the series) unless noted
# [2] = as above; settings: CF bronchial epithelial cells, PAF-induced NFkB reporter inhibition, with PAF, run 2; at 79 µM (top of the series) unless noted
SMILES,inhibition [1],inhibition [2]
COc1ccccc1NC(=O)c1cc2c(CO)cnc(C)c2oc1=Nc1ccc(OC)c(OC)c1,73.4%,93.8%
CN(Cc1ccco1)c1ncnc2ccc(-c3ccoc3)cc12,114%,101%
O=C(Nc1cccc(S(=O)(=O)N2CCCCC2)c1)Nc1ccc(Cl)cc1Cl,103%,117%
CC(C)Cc1nc2oc3c(NCC4CCCO4)ncnc3c2c2c1CCC2 (stereo not given),101%,98.5%
O=C(Oc1cc2oc(=O)cc(-c3ccccc3)c2cc1Cl)C1CCCCC1,113%,105%
CCN1CCN(Cc2ccc(NC(=O)c3ccc(C)c(NC(=O)c4cccc5[nH]ccc45)c3)cc2C(F)(F)F)CC1,84.6%,77.6%
O=C(NCc1ccccc1)C1=C[C@H](c2csc3ccccc23)C[C@H](OCc2ccc(CO)cc2)O1,72%,52.1%
Nc1ncc(-c2ccccc2)c(-c2ccc(O)cc2O)n1,100%,112%
CNC(=O)c1ccc(NC(=O)C2CCN(c3ncnc4sc(C)c(C)c34)CC2)cc1,85.3%,72%
COc1ccc2cc3c(N)nn(C(=O)Cc4ccccc4OC)c3nc2c1,106%,100%
CCOC(=O)c1ccc(-n2[nH]c(-c3ccccc3)cc2=O)cc1,113%,93.3%
N=C1N(c2ccccc2)C(=S)C(=Nc2ccccc2)N1c1ccccc1,114%,103%
Cc1ccc(C)c(S(=O)(=O)N(C(=O)c2ccncc2)c2ccc(OC(=O)c3ccncc3)cc2)c1,104%,118%
COc1ccc(COC(=O)C2=C(C)NC(=O)NC2c2ccc(F)cc2)cc1 (stereo not given),90.1%,105%
Brc1ccc2ncnc(NCc3ccccc3)c2c1,108%,104%
O=C1NC(=S)N/C1=C\c1cccnc1,99.3%,99.2%
c1csc(CNc2ncnc3ccc(-c4ccoc4)cc23)c1,105%,116%
CC(=O)NC(CC(C)C)C(=O)NC(Cc1ccccc1)C(=O)CCl (stereo not given),97.3%,104%
Cc1nc2sc(C(N)=O)c(N)c2c2c1CCCC2,116%,104%
CCOC(=O)Nc1nc(-c2ccccc2)c(C(=O)c2ccccc2)s1,99.4%,78.8%
O=C(NNc1ccccc1Br)C(O)(c1cccc(C(F)(F)F)c1)c1cccc(C(F)(F)F)c1,103%,104%
CC(=O)Oc1ccccc1C(=O)Oc1ccc(/C=N/n2cnnc2)cc1,106%,105%

SMILES,inhibition [1],inhibition [2]
CCOC(=O)C1=C(CC)Nc2ccccc2N=C1NC(=O)c1oc2ccccc2c1C,111%,91.5%
C=CCN1c2ccccc2[C@]23C[C@@H](C(=O)OC)N(C(=O)c4ccc(Br)cc4)C2=NC(C(=O)OC)=C(C(=O)OC)[C@H]13,115%,101%
Cc1ncc(CO)c2c1Oc1nc(-c3ccccc3F)nc(SCC(=O)N(C)c3ccccc3)c1C2,105%,102%
Cc1ccc(C(C(=O)NCc2ccccc2)N(Cc2cccs2)C(=O)c2ccc3c(c2)OCCO3)cc1 (stereo not given),106%,98.3%
c1nc(NCc2ccc3c(c2)OCO3)c2cc(-c3ccoc3)ccc2n1,102%,102%
c1cncc(CNc2ncnc3ccc(-c4ccoc4)cc23)c1,113%,98.2%
c1cc(-c2cnc3cccnn23)c2cccnc2c1,114%,105%
CC(C)(C)S(=O)N1Cc2cc(C(=O)NCC(F)(F)F)nc(-c3cccc(-c4cccc(F)c4)c3)c2[C@@H]1CCO (stereo not given in full),110%,103%
Cc1ccc2occ(/C=N/NC(=O)c3ccccc3Br)c(=O)c2c1,94.7%,114%
Cc1ccc(S(=O)(=O)N2[C@@H](c3ccc(C(C)(C)C)cc3)C(C(=O)O)=CC[C@H]2c2ccc(C(C)C)cc2)cc1,65%,115%
Cc1cccc(NS(=O)(=O)c2ccc(-c3cnc(C4CC4)o3)cc2)c1C,105%,107%
COc1cc(NC(=O)c2csc(-c3ccncc3)n2)cc(C(=O)Nc2cccc(C(F)(F)F)c2)c1,102%,105%
CN(CCC#N)C(=O)COC(=O)c1ccccc1C(=O)c1ccc(Cl)c([N+](=O)[O-])c1,96.7%,105%
CCCCCCc1cc2cc(C(=O)OCC)c(=O)oc2cc1O,106%,117%
COc1ccc(OC)c(-c2nnc3n2N=C(c2ccc(OC)c(OCC4CC4)c2)CS3)c1,113%,85.1%
Cc1nc(N2CCC(C(N)=O)CC2)c2c(-c3cccs3)csc2n1,97.5%,93.8%
COCc1cc(S(=O)c2ccc(Cl)cc2)nc(C)n1 (stereo not given),103%,105%
CCOC(=O)[C@@H]1[C@H]2COc3ccc(Br)cc3[C@H]2N2C(=O)N(c3ccc(C)cc3)C(=O)[C@]12C,14.6%,35.9%
O=C(Nc1cccc(-c2cnc3ccccc3n2)c1)c1cccc(NC(=O)c2ccco2)c1,98.6%,96.6%
COc1cc(C(=O)c2cc3c(cc2C)OCO3)cc(OC)c1OC,48.2%,51.8%
CC1CCc2c(sc3ncnc(N4CCOCC4)c23)C1 (stereo not given),114%,101%
CC1C(=O)N(Cc2cn(Cc3ccco3)nn2)CCS(=O)(=O)N1Cc1ccc(-c2ccccc2C(F)(F)F)cc1 (stereo not given),97.9%,114%

SMILES,inhibition [1],inhibition [2]
CCOCC(=O)NC1CCc2cc(OC(=O)COCC)c(OC)c(OC)c2-c2ccc(SC)c(=O)cc21 (stereo not given),45.7%,85.3%
COc1ccc(-c2cc(=O)oc3c(C)c(O)ccc23)cc1,94.8%,101%
CC(C)c1nc(Cl)c(C#N)c2c1CCCC2,96.5%,112%
c1cncc(-c2ccc3ncnc(NCc4ccc5c(c4)OCO5)c3c2)c1,112%,101%
CCCCNc1c(-c2cccc(-c3ccc(OC)cc3)c2)nc2ccc(C)cn12,98.7%,107%
Cc1ccc(-c2cc(C(=O)N/N=C/c3c(C)nn(-c4ccccc4)c3C)[nH]n2)cc1,62.7%,88.3%
Cc1ccc(CSc2nccc(-c3c(C)nc4ccccn34)n2)cc1,101%,102%
Cc1csc(CNc2ncnc3ccc(-c4ccoc4)cc23)c1,111%,99.4%
N#CC(C#N)c1ccnc2ccccc12,110%,102%
Cc1c([N+](=O)[O-])c2ccc(O)cc2n1-c1ccccc1,109%,94.8%
Cc1ccc(NC(=O)c2cc(C(=O)c3cc(Cl)ccc3O)cn(-c3ccc(C)cc3)c2=O)cc1,65.5%,96.9%
O=[N+]([O-])C1C(c2ccccc2)C12c1ccccc1-c1ccccc12 (stereo not given),99.1%,106%
CCc1nc(Cl)c(C#N)c2c1CCCC2,112%,105%
C=CC[C@@H](CC(=O)N(CCO)Cc1ccccc1)C(=O)NC[C@H](OC(=O)[C@@H](CC=C)Cc1ccc(F)cc1)c1ccccc1,110%,102%
Clc1ccccc1C1=Nn2c(nnc2-c2ccncc2)SC1,109%,100%
O=C(c1[nH]c(C(F)(F)F)nc1-c1ccccc1)N1CCN(c2c(Cl)cncc2Cl)CC1,103%,96.2%
CCN1CCN(Cc2ccc(NC(=O)c3ccc(C)c(NC(=O)N4CCNC4=O)c3)cc2C(F)(F)F)CC1,103%,119%
CCn1c(=O)c2c(cnn2C)c2ccccc21,117%,103%
C[C@@H]1CN([C@H](C)CO)C(=O)c2cc(NC(=O)Nc3ccc(C(F)(F)F)cc3)ccc2O[C@H]1CN(C)S(=O)(=O)c1ccccc1,92%,110%
CCCc1nc(Cl)c(C#N)c2c1CCCC2,97.8%,98.1%
CCOC(=O)c1c(C)cc2c(CO)n[nH]c(=O)c2c1C,104%,95.8%
CCCc1nnc(NC(=O)c2nc(S(=O)(=O)Cc3ccc(C)cc3)ncc2Cl)s1,89%,86.5%

SMILES,inhibition [1],inhibition [2]
C=C1C(=O)O[C@H]2C[C@H]1[C@@H](OC(C)=O)C/C(C)=C/CC/C(C)=C\CC[C@]2(C)O,107%,97.5%
c1ccc2c(-c3cncc4ccccc34)cncc2c1,110%,99.8%
Cc1nnc(Sc2nc3ccccc3o2)c2ccccc12,98.3%,107%
COc1ccc(OC)c(-c2nnc3n2N=C(c2ccc(OC)c(OC4CCCC4)c2)CS3)c1,103%,110%
COc1ccc(CN2C[C@H]3CCCN3c3cc(Br)ccc3S2(=O)=O)cc1,74.6%,92.2%
Cc1ccccc1S(=O)(=O)Cc1ccc(C(=O)N2CCN(c3cccc(C)c3C)CC2)o1,103%,114%
C[C@@H]1CN([C@H](C)CO)C(=O)c2cc(NC(=O)Nc3ccc(C(F)(F)F)cc3)ccc2O[C@H]1CN(C)S(=O)(=O)c1ccc(Cl)cc1,86.7%,92.7%
NC(=S)N1OC[C@@H]2COc3ccc4ccccc4c3[C@@H]21,114%,105%
CCCCCCCCCc1nc2sc3c(c2c(=O)n1NC(=O)c1ccc([N+](=O)[O-])cc1)CC(C)(C)OC3,80.5%,115%
CC(=O)OCCN1c2ccccc2Sc2cnccc21,105%,109%
CCOc1ccc(-n2c(C)c(C(C)=O)c3cc(OC(C)=O)ccc32)cc1,89%,90%
Cc1c(C(=O)OC2CCCC2)[nH]c2c1C(=O)CC(c1ccco1)C2 (stereo not given),29%,115%
Cc1cc(N2C(=O)C(O)=C(C(=O)c3ccc(C)o3)C2c2cccc(Oc3ccccc3)c2)no1 (stereo not given),64%,82.8%
COc1ccc(-c2csc(/C(C#N)=C\c3ccc(O)c([N+](=O)[O-])c3)n2)cc1OC,97.7%,102%
Cc1cc(C)cc(NS(=O)(=O)c2ccc(-c3cnc(C4CC4)o3)cc2)c1,110%,106%
CN(C)CCCN(C(=O)CCOc1ccccc1)c1nc2ccc(F)cc2s1,101%,105%
Cc1cnc(NC(=O)CCCc2nc3ccccc3s2)s1,101%,114%
FC(F)(F)c1nnc2c(Sc3ccccc3)nc3ccccc3n12,92.8%,88.4%
COc1ccc2[nH]c3c(c2c1)CCN1C(=O)C(CC(=O)NCCC2=CCCCC2)C[C@H](C(=O)N2CCCCC2)[C@@]31CCc1ccccc1 (stereo not given in full),104%,40.2% [at 39.5 µM]
